This note sets out measurements from PubChem BioAssay (Tox21).

Inconclusive results are not listed. Values without a mark were called inactive. The source made the active and inactive calls. Calls follow the shape of the full dose curve.
% is scaled to controls: 0 for no effect and ±100 for the full control effect; potency is read from the fitted curve at half-maximal effect.

Chain of Thyrotropin receptor (Homo sapiens) (P16473 whole entry, looked up): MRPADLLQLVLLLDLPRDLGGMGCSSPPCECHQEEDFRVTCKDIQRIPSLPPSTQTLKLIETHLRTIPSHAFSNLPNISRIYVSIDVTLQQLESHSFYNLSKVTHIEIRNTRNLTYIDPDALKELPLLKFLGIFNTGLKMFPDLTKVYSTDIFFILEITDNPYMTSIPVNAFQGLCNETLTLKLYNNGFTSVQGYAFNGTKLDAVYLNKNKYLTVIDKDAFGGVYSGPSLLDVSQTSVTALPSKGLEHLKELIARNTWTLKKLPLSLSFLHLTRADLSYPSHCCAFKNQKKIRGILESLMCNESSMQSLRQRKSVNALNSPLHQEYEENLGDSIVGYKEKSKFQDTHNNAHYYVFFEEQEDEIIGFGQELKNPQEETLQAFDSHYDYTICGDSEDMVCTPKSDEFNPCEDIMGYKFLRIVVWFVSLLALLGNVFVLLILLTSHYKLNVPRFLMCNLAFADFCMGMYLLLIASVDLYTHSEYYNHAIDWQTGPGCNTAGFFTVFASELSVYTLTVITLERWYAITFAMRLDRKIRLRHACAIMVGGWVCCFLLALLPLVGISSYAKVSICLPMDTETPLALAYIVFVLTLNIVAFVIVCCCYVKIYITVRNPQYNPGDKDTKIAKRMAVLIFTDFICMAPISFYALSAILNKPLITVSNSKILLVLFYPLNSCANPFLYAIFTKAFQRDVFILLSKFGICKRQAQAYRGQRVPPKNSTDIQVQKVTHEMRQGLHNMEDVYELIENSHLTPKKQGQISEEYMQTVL

For the test, the target named is Thyrotropin receptor (Homo sapiens) (UniProt P16473). As to the kind of experiment: qHTS assay to identify small molecule agonists of the thyroid stimulating hormone receptor (TSHR) signaling pathway (AID 1224843). Also: nearly all actives have a fitted effect of over 45% in size. Conditions: TSHR-HEK293 cells, cAMP HTRF, agonist mode, 30 min; series mostly up to 92.4 µM; activation: at the top concentration. The text has this:
National Center for Advancing Translational Sciences [NCATS]
NIH Chemical Genomics Center [NCGC]
U.S. Environmental Protection Agency [EPA]
National Institutes of Environmental Health Sciences [NIEHS]
National Toxicology Program [NTP]
U.S. Food and Drug Administration [FDA]
TSHR is the receptor for thyrotropin (thyroid stimulating hormone or TSH), a member of the glycoprotein hormone family. TSH is released by the anterior pituitary gland and is the main regulator of thyroid gland growth and development. Upon binding circulating thyrotropin, a G-protein signal cascade activates adenylyl cyclase and […] cAMP concentration is increased. cAMP is a key second messenger involved extensively in cellular signal transduction pathways associated with the majority of G-protein coupled receptors (GPCRs). The activation of these GPCRs by neurotransmitters, lipids, nucleotides, peptides and hormones results in the activation or the inhibition of plasma membrane-bound adenylate cyclase through heterotrimeric G-proteins. A cell-based TSHR assay was used to screen the Tox21 10K library for compounds that can modulate TSHR in agonist mode.
Tox21 Assay Protocol Summary:
TSHR-Hek293 cells were dispensed at 800 cells/4uL/well in 1536-well white plates using a Multidrop dispenser. […] The plates were incubated at room temperature for 30 min. 2.5 ul/well of cAMP-d2 and 2.5ul/well of anti-cAMP-cryptate was added respectively into the assay plates using a Flying Reagent Dispenser. After 1 hr incubation at room temperature, the fluorescence intensity in the plates was measured using an Envision plate reader. Each test compound was measured at 15 concentrations and in triplicates.
On the technique in general: In qHTS, concentration-response curves come from the screen itself.
With `CC1=C(/C=C/C(C)=C/C=C/C(C)=C/C=O)C(C)(C)CCC1`, the Potency is 6.82 µM (active).

As for `CCCC(=O)OC[C@@H](OC(=O)CCC)[C@@H](OC(=O)CCC)[C@H](Cn1c2nc(=O)[nH]c(=O)c-2nc2cc(C)c(C)cc21)OC(=O)CCC`, the “activation” value was 3.93% [at 42.5 µM].

In the case of `O=C(c1ccc(F)cc1)C1CCN(CCn2c(=O)[nH]c3ccccc3c2=O)CC1`, the “activation” value is -9.39% [at 42.5 µM].

In the case of `CCCCCCCCCCCCCCCC[N+](C)(C)CCN(Cc1ccc(OC)cc1)c1ncccn1`, the “activation” value was 0.465% [at 42.5 µM].

With `Oc1ccc(N=Nc2ccccc2)cc1`, the Potency was 49.2 µM (active).

Consider `CN(C)[C@@H]1C(=O)C(C(N)=O)=C(O)[C@@]2(O)C(=O)C3=C(O)c4c(O)ccc(Cl)c4[C@@H](O)[C@H]3C[C@@H]12`, for which the “activation” value was 3.73% [at 42.5 µM].

Turning to `CCOC(=O)O[C@]1(C(=O)OCCl)CC[C@H]2[C@@H]3CCC4=CC(=O)C=C[C@]4(C)[C@H]3[C@@H](O)C[C@@]21C`, the “activation” value is 0.949% [at 42.5 µM].

`CCCCCCCCCCCCCC[P+](CCCC)(CCCC)CCCC` (tested in a mixture with another compound): the “activation” value is -22.8%.

Consider `CC[C@@]1(O)C(=O)OCc2c1cc1n(c2=O)Cc2c-1nc1ccccc1c2/C=N/OC(C)(C)C`, for which the “activation” value is -4.84% [at 42.5 µM].

Turning to `O=C(O)c1c(Cl)cccc1Cl`, the “activation” value is 4.51%.

Consider `ON=C1CCCC1`, for which the “activation” value was 18.6%.

On to `O=C(O)c1cc(O)c2c(c1)C(=O)c1cccc(O)c1C2=O`, for which the “activation” value was -0.578%.

On to `CS(=O)(=O)CCNCc1ccc(-c2ccc3ncnc(Nc4ccc(OCc5cccc(F)c5)c(Cl)c4)c3c2)o1`, for which the “activation” value is -1.51% [at 42.5 µM].

As for `CCCN(CCC)c1c([N+](=O)[O-])cc(C(F)(F)F)c(N)c1[N+](=O)[O-]`, the Potency was 6.09 µM (active).

Regarding `CN1CCC(Nc2ncc3ncnc(Nc4ccc(F)c(Cl)c4)c3n2)CC1`, the “activation” value is -13.7% [at 42.5 µM].

Consider `C=CC(=O)OCCn1c(=O)n(CCOC(=O)C=C)c(=O)n(CCOC(=O)C=C)c1=O`, for which the Potency was 27.3 µM (active).

`Cc1nc(-c2ccc3c(c2)CCN(CCC2CCC(NC(=O)/C=C/c4ccc(F)cc4)CC2)CC3)no1` (stereo not given): the “activation” value was 2.76% [at 42.5 µM].

For `CCN(C(=O)c1cc(C)cc(OC[C@H](C)Nc2ccncc2)c1)C(C)C`, the “activation” value is -22.9% [at 42.5 µM].

`Nc1ccc2c3c(cccc13)-c1ccccc1-2`: the “activation” value was -1.68%.

Regarding `Cc1c(C)c2c(c(C)c1OC(=O)CCC(=O)O)CC[C@@](C)(CCC[C@H](C)CCC[C@H](C)CCCC(C)C)O2`, the “activation” value was 9.18%.

`CC(C)(C)C(=O)OCOC(=O)C1N2C(=O)CC2S(=O)(=O)C1(C)C` (stereo not given): the “activation” value was 3.54% [at 42.5 µM].

As to `O=C1CCCCCN1SSN1CCCCCC1=O`, the “activation” value was -1.48%.

`Cc1onc(-c2c(Cl)cccc2Cl)c1C(=O)N[C@@H]1C(=O)N2[C@@H]1SC(C)(C)[C@@H]2C(=O)O`: the “activation” value is 0.975% [at 42.5 µM].

As for `Cc1cc(O)c(Cl)c(C)c1Cl`, the “activation” value is -1.48%.

For `O=c1cc(-c2ccc(O)cc2)oc2cc(O)cc(O)c12`, the Potency entry is “inactive”.

Regarding `CCCCCCC[N+](CC)(CC)CCCCc1ccc(Cl)cc1`, the “activation” value was -1.96% [at 42.5 µM].

For the compound `Cc1cc(N)c(S(=O)(=O)O)cc1Cl`, the “activation” value is -7.82%.

For `Oc1c(Cl)cc(Cl)c2cccnc12`, the “activation” value was -8.72% [at 42.5 µM].

`N#CC1(c2ccc(F)cc2)CCC(=O)CC1`: the “activation” value is 3.44% [at 42.5 µM].

For `OCCCCCCCCCCCCBr`, the “activation” value is 10.2%.

For `O=C(OCC(COC(=O)c1ccccc1)(COC(=O)c1ccccc1)COC(=O)c1ccccc1)c1ccccc1`, the “activation” value was -1.5%.

`C=CC(=O)OCC(CO)(COCC(COC(=O)C=C)(COC(=O)C=C)COC(=O)C=C)COC(=O)C=C`: the Potency is 6.04 µM (active).

`Clc1ccc2nsnc2c1NC1=NCCN1`: the “activation” value is -0.0237% [at 42.5 µM].

Take `Clc1ccc2n[nH]nc2c1`: the “activation” value was 2.87%.

For the compound `O=C(Nc1cccc([N+](=O)[O-])c1)c1cc2ccccc2cc1O`, the “activation” value was -14.9%.

`C[n+]1ccn(Cc2ccccc2)c1`: the “activation” value is 0.179%.

Consider `CCN(C(=O)N(CC)c1ccccc1)c1ccccc1`, for which the Potency is 61.1 µM (active).

For `COc1ccc(C(=O)/C(Br)=C\C(=O)O)cc1`, the “activation” value is 17.8%.

Consider `CCCCN1C(=O)[C@@H]([C@H](O)C2CCCCC2)NC(=O)C12CCN(Cc1ccc(Oc3ccc(C(=O)O)cc3)cc1)CC2`, for which the “activation” value is -4.4%.

As to `CC(C)c1ccc2c(c1)CC[C@H]1[C@](C)(CN)CCC[C@]21C`, the “activation” value is 2.36%.
